# Test results: PubChem BioAssay (Tox21)
# Inconclusive results are not listed. Where a call stands in place of a potency, no number is given. Active and inactive are the calls of the source. Unless noted, calls follow the shape of the dose curve; as a rule, active = well fitted curve in the direction sought with a large enough effect in the repeat runs; inconclusive = weak or mixed curves; inactive = no such curve, though single readings can be large; an effect the other way counts as inactive or inconclusive.
# Legend:
# [1] = qHTS assay to identify aromatase inhibitors - cell viability counter screen (AID 743084);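 also: cells stimulated with testosterone during compound exposure; nearly all actives have a fitted effect of over 55% in size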
# [2] = molecular target: Aryl hydrocarbon receptor (Homo sapiens) (UniProt P35869); experiment: qHTS assay to identify small molecule that activate the aryl hydrocarbon receptor (AhR) signaling pathway (AID 743085); also: nearly all actives have a fitted effect of over 15% in size; also: potency is read from the fitted curve at half-maximal effect;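 as to activation: HG2L7.5c1 human HepG2 liver cells with stably integrated DRE-driven firefly reporter; series mostly up to about 70 µM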
# Outline: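 HepG2 cells (HG2L7.5c1) stably carrying a firefly luciferase reporter driven by 20 dioxin responsive elements were exposed to compound for 24 h at 37C after a 5 h settling period; luminescence rise (ONE-Glo) indicated activation.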
# [3] = qHTS assay to identify small molecule that activate the aryl hydrocarbon receptor (AhR) signaling pathway - cell viability counter screen (AID 743086);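 also: HepG2 liver cells carrying the AhR DRE luciferase reporter; series mostly up to about 70 µM; nearly all actives have a fitted effect of over 45% in size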
# Outline: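 Cytotoxicity counter screen: CellTiter-Fluor signal (30 min, 37 C) in 4000 HepG2 cells/well carrying the DRE-luciferase reporter, following 24 h compound exposure at 37 C.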
# [4] = molecular target: Peroxisome proliferator-activated receptor gamma (Homo sapiens) (UniProt P37231); experiment: qHTS assay to identify small molecule agonists of the peroxisome proliferator-activated receptor gamma (PPARg) signaling pathway (AID 743094; active = well fitted activation curve with a large enough effect in the signal ratio in the repeat runs, not every such curve was filed as active; the % refers to the signal ratio)
# Outline: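 Cells from the PPARg UAS-bla HEK293H line are plated and incubated 5 h at 37C. Compounds in DMSO are pinned in and left 17 h at 37C. LiveBLAzer B/G substrate is then added for 1 h at room temperature before fluorescence is measured.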
# [5] = molecular target: Peroxisome proliferator-activated receptor gamma (Homo sapiens) (UniProt P37231); experiment: qHTS assay to identify small molecule antagonists of the peroxisome proliferator-activated receptor gamma (PPARg) signaling pathway (AID 743191; calls by dose curve; also: series mostly up to about 63 µM; nearly all actives have a fitted effect of over 30% in size)
# Outline: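 Beta-lactamase reporter under UAS control in HEK293H PPARg-bla cells; compound treatment 17 h at 37C. Read-out: fluorescence intensity after 1 h room-temperature incubation with LiveBLAzer B/G FRET substrate.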
# [6] = qHTS assay for small molecule agonists of the antioxidant response element (ARE) signaling pathway (AID 743202; active = well fitted activation curve with a large enough effect in the signal ratio in the repeat runs, not every such curve was filed as active; the % refers to the signal ratio)
# Outline: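 Beta-lactamase reporter activity, read as fluorescence intensity, reflects ARE/Nrf2 pathway induction in HepG2 cells after 16 h compound exposure at 37 C; substrate loading was 2 h at room temperature.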
# [7] = qHTS assay for small molecule agonists of the antioxidant response element (ARE) signaling pathway - cell viability counter screen (AID 743203; calls by dose curve; also: nearly all actives have a fitted effect of over 55% in size)
# Outline: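 Cytotoxicity was tested in parallel with the ARE reporter screen. ARE-bla HepG2 cells were exposed to compounds for 16 hrs, and viability was taken from CellTiter-Glo luminescence.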
# [8] = qHTS assay for small molecule activators of the heat shock response signaling pathway (AID 743210; active = well fitted activation curve with a large enough effect in the signal ratio in the repeat runs, with a control signal flat, not every such curve was filed as active; the % refers to the signal ratio;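 also: HeLa cells with beta-lactamase reporter driven by heat shock elements; series mostly up to about 63 µM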)
# Outline: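 Fluorescence from a cleaved B/G FRET substrate (2.5 h, room temp) reports HSE-driven beta-lactamase in HeLa cells treated 5 h at 37 C with DMSO-dissolved compounds.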
# [9] = qHTS assay to identify small molecule agonists of the peroxisome proliferator-activated receptor delta (PPARd) signaling pathway - cell viability counter screen (AID 743211); also: nearly all actives have a fitted effect of over 55% in size
# Outline: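 PPARd-bla HEK293H cells (UAS-beta-lactamase reporter) were treated with compounds for 17 h at 37 C. Viability was then read in the same wells by CellTiter-Glo luminescence after 30 min at room temperature.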
# [10] = qHTS assay to identify small molecule antagonists of the peroxisome proliferator-activated receptor delta (PPARd) signaling pathway - cell viability counter screen (AID 743213); also: nearly all actives have a fitted effect of over 50% in size
# Outline: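 HEK293H PPARd UAS-bla cells, 5 h pre-incubation, compound + L165041 300 nM final, 17 h 37 C; B/G FRET substrate 2 h RT; then CellTiter-Glo 30 min RT, luminescence.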
# [11] = qHTS assay to identify small molecule antagonists of the farnesoid-X-receptor (FXR) signaling pathway - cell viability counter screen (AID 743221; active = well fitted cell-killing curve with a large enough effect in the repeat runs, not every such curve was filed as active; also: nearly all actives have a fitted effect of over 50% in size)
# Outline: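 FXR-UAS-bla HEK 293T cells were treated with test compounds plus chenodeoxycholic acid (50 uM final) for 16 h at 37 C. Cell viability in the same wells was then read as CellTiter-Glo luminescence after 30 min at room temperature.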
# [12] = qHTS assay for small molecule activators of the heat shock response signaling pathway - cell viability counter screen (AID 743209); also: nearly all actives have a fitted effect of over 50% in size
# Outline: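 Cytotoxicity counter screen run in parallel with the HSE beta-lactamase reporter, using the same wells. HeLa HSE-bla cells received compound for 5 h at 37 C; ATP-based CellTiter-Glo luminescence was measured after 30 min at room temperature.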
# [13] = molecular target: Peroxisome proliferator-activated receptor delta (Homo sapiens) (UniProt Q03181); experiment: qHTS assay to identify small molecule agonists of the peroxisome proliferator-activated receptor delta (PPARd) signaling pathway (AID 743212; calls by dose curve)
# Outline: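 Steps: seed PPARd-bla HEK293H cells; incubate 5 h, 37 C, 5% CO2; add compounds in DMSO; incubate, 37 C; add LiveBLAzer B/G FRET substrate; hold 2 h at room temperature; measure fluorescence.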
# [14] = molecular target: Peroxisome proliferator-activated receptor delta (Homo sapiens) (UniProt Q03181); experiment: qHTS assay to identify small molecule antagonists of the peroxisome proliferator-activated receptor delta (PPARd) signaling pathway (AID 743215; active = well fitted inhibition curve with a large enough effect in the signal ratio in the repeat runs, not every such curve was filed as active; the % refers to the signal ratio;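 also: cells stimulated with agonist L165041 at 300 nM final during compound exposure; series mostly up to about 62 µM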)
# Outline: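 Cells: HEK293H with a UAS-driven beta-lactamase reporter responsive to PPARd. Compounds were co-added with L165041 (300 nM, final) and incubated 17 h at 37 C before a 2 h room-temperature FRET substrate step and fluorescence reading.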
# [15] = qHTS assay to identify small molecule agonists of the farnesoid-X-receptor (FXR) signaling pathway - cell viability counter screen (AID 743218); also: nearly all actives have a fitted effect of over 45% in size
# Outline: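 Cells were seeded, left 5 h at 37 C and 5% CO2, then dosed with compound in DMSO for 16 h. After the beta-lactamase FRET read, CellTiter-Glo was added and luminescence measured 30 min later.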
# [16] = molecular target: Vitamin D3 receptor (Homo sapiens) (UniProt P11473); experiment: qHTS assay to identify small molecule agonists of the vitamin D receptor (VDR) signaling pathway (AID 743222; calls by dose curve)
# Outline: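 Cells carrying a VDR-driven beta-lactamase reporter are seeded at 2,000 per well and rested 4 h. Compounds in DMSO are added for 16 h at 37C, and FRET substrate fluorescence is measured after 2 h at room temperature.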
# [17] = qHTS assay to identify small molecule antagonists of the peroxisome proliferator-activated receptor gamma (PPARg) signaling pathway - cell viability counter screen (AID 743194); also: nearly all actives have a fitted effect of over 55% in size
# Outline: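 Viability was measured as CellTiter-Glo luminescence in GeneBLAzer PPARg UAS-bla HEK293H cells. These cells had been exposed 17 h at 37 C to compounds together with rosiglitazone at 50 nM final, with the beta-lactamase readout taken in the same wells.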
# [18] = molecular target: Vitamin D3 receptor (Homo sapiens) (UniProt P11473); experiment: qHTS assay to identify small molecule antagonists of the vitamin D receptor (VDR) signaling pathway (AID 743223; active = well fitted inhibition curve with a large enough effect in the signal ratio in the repeat runs, not every such curve was filed as active; the % refers to the signal ratio)
# Outline: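 VDR-bla cells were plated, incubated 4 h at 37C, then given compound and 1alpha,25-dihydroxyvitamin D3 (3 nM final). After 16 h at 37C, LiveBLAzer B/G FRET substrate was added for 2 h at room temperature and fluorescence read.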
# [19] = molecular target: Bile acid receptor (Homo sapiens) (UniProt Q96RI1); experiment: qHTS assay to identify small molecule antagonists of the farnesoid-X-receptor (FXR) signaling pathway (AID 743217; active = well fitted inhibition curve with a large enough effect in the signal ratio in the repeat runs, not every such curve was filed as active; the % refers to the signal ratio)
# Outline: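 Cells carrying a UAS-driven beta-lactamase reporter (GeneBLAzer FXR-UAS-bla HEK 293T) were plated and rested 5 h at 37 °C. Compounds in DMSO were added alongside chenodeoxycholic acid agonist at 50 uM final and left 16 h at 37 °C before FRET substrate readout.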
# [20] = molecular target: Bile acid receptor (Homo sapiens) (UniProt Q96RI1); experiment: qHTS assay to identify small molecule agonists of the farnesoid-X-receptor (FXR) signaling pathway (AID 743220; active = well fitted activation curve with a large enough effect in the signal ratio in the repeat runs, not every such curve was filed as active; the % refers to the signal ratio)
# Outline: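 FXR-UAS-bla HEK 293T cells carrying a UAS-driven beta-lactamase reporter were plated for 5 h at 37C/5% CO2, then exposed to DMSO-dissolved Tox21 10K compounds for 16 h at 37C. A LiveBLAzer B/G FRET substrate was loaded for 2 h at room temperature before fluorescence reading.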
# Sequence of Bile acid receptor (Homo sapiens) (Q96RI1 whole entry, looked up): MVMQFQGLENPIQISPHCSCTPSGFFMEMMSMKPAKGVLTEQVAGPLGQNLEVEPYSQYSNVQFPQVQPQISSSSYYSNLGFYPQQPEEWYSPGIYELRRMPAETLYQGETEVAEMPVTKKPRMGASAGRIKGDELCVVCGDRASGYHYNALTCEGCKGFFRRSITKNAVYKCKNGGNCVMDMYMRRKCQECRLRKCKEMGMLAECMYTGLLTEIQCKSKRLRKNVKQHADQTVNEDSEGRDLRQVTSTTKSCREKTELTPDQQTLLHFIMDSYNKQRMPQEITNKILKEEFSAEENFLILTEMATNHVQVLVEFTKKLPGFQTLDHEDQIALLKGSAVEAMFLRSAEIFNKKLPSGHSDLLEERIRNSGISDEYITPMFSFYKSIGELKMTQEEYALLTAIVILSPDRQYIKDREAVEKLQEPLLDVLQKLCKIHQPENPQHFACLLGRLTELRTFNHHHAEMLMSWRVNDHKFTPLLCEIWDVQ
# Sequence of Vitamin D3 receptor (Homo sapiens) (P11473 whole entry, looked up): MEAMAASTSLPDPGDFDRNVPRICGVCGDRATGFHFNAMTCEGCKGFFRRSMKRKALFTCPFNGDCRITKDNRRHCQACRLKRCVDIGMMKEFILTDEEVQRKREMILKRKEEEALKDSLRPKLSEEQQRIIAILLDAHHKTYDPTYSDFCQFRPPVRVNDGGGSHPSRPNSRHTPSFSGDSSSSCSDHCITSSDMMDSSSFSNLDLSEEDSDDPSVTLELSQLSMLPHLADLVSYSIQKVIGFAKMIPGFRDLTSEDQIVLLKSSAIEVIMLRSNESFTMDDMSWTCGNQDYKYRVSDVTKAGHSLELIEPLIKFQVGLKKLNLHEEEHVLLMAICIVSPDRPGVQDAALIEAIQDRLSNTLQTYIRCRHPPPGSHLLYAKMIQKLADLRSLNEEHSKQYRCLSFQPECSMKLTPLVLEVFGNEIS
# Sequence of Peroxisome proliferator-activated receptor gamma (Homo sapiens) (P37231 whole entry, looked up): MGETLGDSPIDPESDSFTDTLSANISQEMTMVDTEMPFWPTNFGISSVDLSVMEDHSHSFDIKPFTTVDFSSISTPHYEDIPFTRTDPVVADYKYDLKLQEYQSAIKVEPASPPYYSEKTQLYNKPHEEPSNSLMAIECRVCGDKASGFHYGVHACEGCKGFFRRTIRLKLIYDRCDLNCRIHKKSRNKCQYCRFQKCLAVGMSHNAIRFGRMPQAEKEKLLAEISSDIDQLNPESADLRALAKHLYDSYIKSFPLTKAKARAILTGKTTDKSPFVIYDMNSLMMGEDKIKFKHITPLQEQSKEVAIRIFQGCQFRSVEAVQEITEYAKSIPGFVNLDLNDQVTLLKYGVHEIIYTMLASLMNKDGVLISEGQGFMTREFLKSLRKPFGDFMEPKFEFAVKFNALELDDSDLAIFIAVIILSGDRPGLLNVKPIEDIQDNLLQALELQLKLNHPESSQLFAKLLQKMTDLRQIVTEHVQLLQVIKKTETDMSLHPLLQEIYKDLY
# Sequence of Peroxisome proliferator-activated receptor delta (Homo sapiens) (Q03181 whole entry, looked up): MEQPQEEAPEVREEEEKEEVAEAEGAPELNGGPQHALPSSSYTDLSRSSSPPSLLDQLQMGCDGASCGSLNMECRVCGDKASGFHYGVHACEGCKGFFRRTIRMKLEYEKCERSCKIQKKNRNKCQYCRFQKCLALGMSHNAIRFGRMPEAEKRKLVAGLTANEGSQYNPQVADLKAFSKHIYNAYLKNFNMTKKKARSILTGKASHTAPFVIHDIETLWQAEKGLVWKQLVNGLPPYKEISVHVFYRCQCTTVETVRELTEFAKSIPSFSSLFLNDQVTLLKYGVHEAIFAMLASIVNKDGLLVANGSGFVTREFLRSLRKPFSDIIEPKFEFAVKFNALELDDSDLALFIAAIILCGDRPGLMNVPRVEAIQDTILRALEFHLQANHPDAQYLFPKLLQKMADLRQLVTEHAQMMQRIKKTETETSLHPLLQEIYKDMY
# Sequence of Aryl hydrocarbon receptor (Homo sapiens) (P35869 whole entry, looked up): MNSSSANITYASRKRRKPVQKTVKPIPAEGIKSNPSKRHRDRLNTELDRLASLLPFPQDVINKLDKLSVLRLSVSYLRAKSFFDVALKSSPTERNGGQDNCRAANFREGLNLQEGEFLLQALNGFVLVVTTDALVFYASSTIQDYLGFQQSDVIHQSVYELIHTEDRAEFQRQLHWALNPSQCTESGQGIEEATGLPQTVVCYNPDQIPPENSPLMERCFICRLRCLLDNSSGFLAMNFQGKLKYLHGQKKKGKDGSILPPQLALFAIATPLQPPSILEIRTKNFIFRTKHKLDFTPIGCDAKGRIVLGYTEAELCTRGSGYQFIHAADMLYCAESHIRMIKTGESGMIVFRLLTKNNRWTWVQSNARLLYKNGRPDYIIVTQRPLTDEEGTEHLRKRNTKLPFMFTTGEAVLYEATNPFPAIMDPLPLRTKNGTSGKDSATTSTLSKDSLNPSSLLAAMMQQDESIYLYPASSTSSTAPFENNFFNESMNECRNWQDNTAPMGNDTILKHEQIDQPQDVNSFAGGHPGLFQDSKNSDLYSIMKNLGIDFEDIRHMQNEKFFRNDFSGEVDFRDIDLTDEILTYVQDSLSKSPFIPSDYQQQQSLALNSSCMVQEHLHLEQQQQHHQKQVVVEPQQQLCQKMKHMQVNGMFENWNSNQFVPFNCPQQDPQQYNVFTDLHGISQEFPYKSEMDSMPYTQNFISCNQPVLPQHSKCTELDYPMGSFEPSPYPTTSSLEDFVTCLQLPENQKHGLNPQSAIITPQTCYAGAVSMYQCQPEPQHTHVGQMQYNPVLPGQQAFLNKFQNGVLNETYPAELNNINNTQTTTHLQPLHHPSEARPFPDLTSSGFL
Structure (SMILES),outcome [1],Potency [2],outcome [3],outcome [4],outcome [5],Potency [6],outcome [7],outcome [8],outcome [9],outcome [10],outcome [11],Potency [12],outcome [13],outcome [14],outcome [15],outcome [16],outcome [17],outcome [18],outcome [19],outcome [20]
CC(=O)Nc1ccc(OCCOCCOc2ccc(NC(C)=O)cc2)cc1,inactive,inactive,inactive,inactive,inactive,inactive,inactive,inactive,inactive,inactive,inactive,–,–,–,–,–,–,–,–,–
CCCCN(CCCC)CCCCCCN(CCCC)CCCC,inactive,inactive,inactive,inactive,inactive,inactive,inactive,inactive,inactive,inactive,inactive,inactive,inactive,inactive,inactive,inactive,–,–,–,–
CCCOc1ccc(C(=O)OCCN(CC)CC)cc1N,inactive,1330 nM (active),inactive,inactive,inactive,–,inactive,inactive,inactive,inactive,inactive,inactive,inactive,inactive,inactive,inactive,inactive,inactive,–,–
BrCCOc1ccccc1,inactive,inactive,inactive,inactive,inactive,inactive,inactive,–,inactive,inactive,inactive,inactive,inactive,inactive,inactive,inactive,–,inactive,inactive,inactive
O=C[C@@H](O)[C@H](O)[C@H](O)CO,inactive,inactive,inactive,inactive,–,inactive,inactive,inactive,inactive,inactive,–,inactive,inactive,inactive,inactive,–,inactive,–,–,–
C/C=C(\C)C(=O)OC/C=C(\C)CCC=C(C)C,inactive,inactive,inactive,inactive,inactive,inactive,inactive,–,inactive,–,inactive,inactive,inactive,inactive,inactive,inactive,inactive,inactive,–,–
CCCc1ccc(O)c(OC)c1,inactive,inactive,inactive,inactive,inactive,inactive,–,inactive,inactive,inactive,–,inactive,–,–,inactive,inactive,inactive,–,–,–
CC(O)C(CO)C(C)O (stereo not drawn),inactive,inactive,inactive,inactive,inactive,inactive,inactive,inactive,inactive,inactive,inactive,–,inactive,inactive,–,–,–,–,–,–
CCOC(=O)CC(C(C)=O)C(C)=O,inactive,inactive,inactive,inactive,inactive,inactive,inactive,inactive,inactive,inactive,inactive,–,inactive,inactive,inactive,inactive,–,inactive,–,–
CCC(=O)OCCOc1ccccc1,inactive,inactive,inactive,inactive,inactive,–,inactive,inactive,inactive,inactive,inactive,–,–,–,inactive,inactive,inactive,inactive,–,–
CCCCCCCCCCCC(C)=O,inactive,inactive,inactive,inactive,inactive,inactive,inactive,inactive,inactive,inactive,inactive,–,inactive,–,inactive,inactive,inactive,–,inactive,inactive
COC(=O)c1ccc(C(=O)O)cc1,inactive,inactive,inactive,–,inactive,inactive,inactive,inactive,inactive,inactive,–,inactive,inactive,inactive,inactive,inactive,inactive,inactive,inactive,inactive
COc1cc(NS(=O)(=O)c2ccc(N)cc2)ncn1,inactive,inactive,inactive,inactive,–,inactive,inactive,inactive,inactive,inactive,inactive,–,inactive,inactive,inactive,–,inactive,–,–,–
COC(C)(C)CC(C)=O,inactive,inactive,inactive,inactive,–,inactive,inactive,inactive,inactive,–,inactive,–,inactive,inactive,–,inactive,inactive,–,inactive,inactive
Cc1cc(C)c(N)c(Cl)c1,inactive,inactive,inactive,–,inactive,inactive,inactive,inactive,inactive,inactive,–,inactive,inactive,inactive,inactive,inactive,–,inactive,–,–
COc1cnc(NS(=O)(=O)c2ccc(N)cc2)nc1,inactive,inactive,inactive,inactive,–,inactive,inactive,inactive,inactive,inactive,inactive,–,–,–,–,–,inactive,–,–,–
CCOC(=O)COc1ccc2c(C)c(CCN(CC)CC)c(=O)oc2c1Cl,inactive,inactive,inactive,–,inactive,inactive,inactive,–,inactive,inactive,inactive,–,–,–,inactive,inactive,inactive,–,inactive,inactive
CCCCCCCCCCCCCCCC(=O)OC,inactive,inactive,inactive,–,inactive,inactive,inactive,inactive,inactive,inactive,inactive,–,inactive,inactive,inactive,inactive,inactive,inactive,inactive,inactive
CNC(C)=O,inactive,inactive,inactive,–,inactive,inactive,inactive,inactive,inactive,inactive,inactive,inactive,inactive,inactive,inactive,inactive,inactive,inactive,–,–
C=CC(=O)CC,inactive,inactive,inactive,–,inactive,inactive,inactive,inactive,inactive,inactive,inactive,inactive,inactive,inactive,inactive,inactive,inactive,inactive,–,inactive
CSC(=O)c1cccc2nnsc12,inactive,inactive,inactive,–,inactive,inactive,inactive,inactive,inactive,–,inactive,inactive,inactive,inactive,–,inactive,inactive,inactive,–,–
CCCC(C)C(O)CC (stereo not drawn),inactive,inactive,inactive,inactive,–,inactive,inactive,–,inactive,inactive,inactive,–,–,–,inactive,inactive,inactive,–,inactive,inactive
CC(=O)OC/C=C(/C)CCC=C(C)C,inactive,inactive,inactive,–,inactive,inactive,inactive,inactive,inactive,inactive,inactive,inactive,inactive,inactive,inactive,–,inactive,–,–,–
C[Si](C)(C)O[Si](O)(O)O,inactive,inactive,inactive,inactive,–,inactive,inactive,–,inactive,inactive,inactive,inactive,inactive,–,inactive,–,–,inactive,inactive,inactive
NS(=O)(=O)c1cc2c(cc1C(F)(F)F)NCNS2(=O)=O,inactive,inactive,inactive,inactive,–,–,inactive,inactive,inactive,inactive,inactive,inactive,inactive,inactive,–,inactive,inactive,inactive,inactive,–
N#Cc1ccccc1C#N,inactive,inactive,inactive,–,inactive,inactive,inactive,inactive,inactive,inactive,inactive,inactive,inactive,inactive,–,–,inactive,inactive,–,–
C=CCN(CC=C)CC=C,inactive,inactive,inactive,inactive,–,–,inactive,inactive,inactive,inactive,–,inactive,inactive,–,inactive,inactive,inactive,–,–,–
